Assay outcomes as filed in PubChem BioAssay.
MRP reversal = reversal of MRP1-mediated doxorubicin resistance, primary screen, H69AR cells, doxorubicin co-treatment; H69AR cells + 2 uM doxorubicin, CellTiter-Glo, 72 h; 85,000 compounds, 0.04% hits; AID 602, 2007; differential viability (reversal), % at 10 µM;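 active = viability drop by adding the cancer drug above about 55%, with treated viability meeting a 40% cutoff, limit read from the data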;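 also: larger differential means the compound sensitizes cells more to doxorubicin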
Phagocytosis inh = inhibitors of macrophage phagocytosis, primary screen, imaging, J774A.1 cells, IgG beads | J774A.1 macrophage IgG-bead phagocytosis | inhibition, % at 5 µM | 110,000 compounds, 0.07% hits;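 active = inhibition above the mean of the plate negative controls plus 5 SD, cut at about 13% in these data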;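 also: phagocytic index as fraction of beads internalized from green versus red external bead signal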
MRP1 act = H69AR viability gain despite doxorubicin, primary screen, MRP-1 activator project, H69AR cells, CellTiter-Glo | viability rescue | viability increase, % at 10 µM | 140,000 compounds, 0.61% hits;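 active = viability gain under doxorubicin at or above a set limit, the compound median plus 3 SD, cut at about 4.7% in these data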;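 also: MRP-1 overexpressing cells given doxorubicin 25 µM after compound pretreatment; 18-22 h compound pretreatment then 72 h with doxorubicin before readout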
Numbers stand for hits; – = inactive; · = no result shown; [ ] = remark or other dose. Shown are actives, neighbours in structure and some others; about 0.69% of the full set was active somewhere.

SMILES | MRP reversal | Phagocytosis inh | MRP1 act
FC(F)(F)c1nc(-c2ccncc2)ncc1-c1nnnn1-c1ccccc1 | · | – | –
Cc1cccc(C(=O)NC(=S)N2CCN(C(=S)NC(=O)c3cccc(C)c3)CC2)c1 | · | – | –
CC(C)CC1NC(=S)N(Cc2ccccc2)C1=O (centres undefined) | · | · | –
CC(C(=O)O)c1ccc(N2Cc3ccccc3C2=O)cc1 (centres undefined) | · | · | –
CCC(CC)C1=NN2C(=N)/C(=C\c3cc(C)n(-c4cccc(C)c4)c3C)C(=O)N=C2S1 | · | – | –
CCOc1ccc2c(c1)c(N=O)c(O)n2C | · | – | 6.0
Cc1ccc(NC(=O)CSC2=NCCN2)cc1 | · | · | –
CC1SCCN1S(=O)(=O)c1ccc2ccccc2c1 (centres undefined) | – | · | –
Cc1nc(SCC(=O)CC(=O)OC(C)C)c(C#N)c(C)c1C | · | · | –
Cc1nc(/N=C(\N)NC(=O)N2c3ccccc3Sc3ccccc32)nc2ccccc12 | · | – | 6.5
CCC(C)(C)n1nnnc1C(c1cc2cc(C)ccc2[nH]c1=O)N1CCCc2ccccc21 (centres undefined) | – | – | –
O=C(CCc1ccccc1)N/N=C/c1cc(Br)ccc1O | · | – | 6.4
CC(OC(=O)c1ccccc1Br)C(=O)Nc1nc(-c2cccc([N+](=O)[O-])c2)cs1 (centres undefined) | · | – | –
CCOC(=O)c1c(NC(=O)OC)sc(C(=O)N(CC)CC)c1C | 76.3 | – | –
COc1ccc(NS(=O)(=O)c2ccc3c(c2)n(C)c(=O)n3C)cc1 | · | – | –
CCc1ccc(C(=O)C(C)OC(=O)C2COc3ccccc3O2)cc1 (centres undefined) | · | – | –
Cc1ccccc1NC(=O)CSC(N)=O | – | – | –
CCc1nn2c(N)c(/C=C3\C=Nc4ccccc43)c(=O)nc2s1 | · | – | 8.2
COc1ccc(CC(=O)Nc2nc(-c3cccc([N+](=O)[O-])c3)cs2)cc1 | · | – | –
Cc1ccc2[nH]c(=O)c(C(c3nnnn3C3CCCC3)N3CCCc4ccccc43)cc2c1 (centres undefined) | – | · | 18.6
O=C(NC(=S)Nn1cnnc1)c1cccc(Br)c1 | · | – | –
Clc1cnc(N/N=C/c2cccs2)c(Cl)c1 | 81.2 | – | –
O=C(c1ccc(S(=O)(=O)c2cccc(Cl)c2)c([N+](=O)[O-])c1)N1CCN(Cc2ccccc2)CC1 | · | – | –
CCOC(=O)C1=C(C)N=C2SC(C)C(=O)N2C1c1ccc(OCC)c(OCC)c1 (centres undefined) | – | – | –
Cc1cccc(Cc2cnc(NC(=O)CN3C(=O)/C(=C/c4ccccc4)SC3=S)s2)c1 | · | – | 5.6
SMILES | MRP reversal | Phagocytosis inh | MRP1 act
COc1cc(CN(C(=S)NCC(=O)NC2CCCC2)C2CCCC2)cc(OC)c1OC | · | – | –
CCNC(=S)SCCOc1ccccc1C | · | – | –
Cc1ccc(/C=C2\SC(=S)N(CCC(=O)NNC(=O)c3cccnc3)C2=O)cc1 | · | – | 8.7
COc1ccccc1NC(=O)/C(=C/c1cccc([N+](=O)[O-])c1)c1ccccc1 | · | – | –
CC(=O)N1CC(=O)N=C1SCC(=O)Nc1nc(-c2ccccc2)c(-c2ccccc2)s1 | · | – | –
O=[N+]([O-])c1cccc(/C=N\N2CCN(Cc3ccccc3Cl)CC2)c1 | – | · | 4.8
CCCCCCC1CC(CSc2ncn[nH]2)OC1=O (centres undefined) | – | – | 7.2
CCOc1ccc(/C=N/NC(=O)c2c(C)n(C)c3ccc(OC)cc23)cc1 | · | · | –
Cn1nc(C(F)(F)F)c2cc(NC(=O)OCc3ccc(C(C)(C)C)cc3)sc21 | – | – | 7.1
Cc1ccc(CNC(=O)Cn2c(=O)c3sccc3n(Cc3ccc([N+](=O)[O-])cc3)c2=O)cc1 | · | – | –
COc1ccc(OC)c(NC(=O)COC(=O)CCCN2C(=O)c3ccccc3C2=O)c1 | · | – | –
Cc1ccc(S(=O)(=O)NC(=O)Nc2c(C)n(C)n(-c3ccccc3)c2=O)cc1 | – | – | –
O=C(COC(=O)c1c(Cl)cccc1Cl)Nc1cc(Cl)ccc1Oc1ccccc1 | · | – | 6.6
Cc1ccc(NC(=O)N(Cc2ccc3c(c2)OCO3)Cc2cc3cc4c(cc3[nH]c2=O)OCCO4)cc1 | 55.3 | – | –
COc1ccc(C2CC(c3ccccc3)=NN2C(=O)COC(=O)c2cccnc2Cl)cc1 (centres undefined) | · | – | 5.4
Cc1ccc(NS(=O)(=O)c2cc(C(=O)Nc3cccc(N(C)S(C)(=O)=O)c3)ccc2C)c(C)c1 | · | – | –
O=C(CCN1C(=O)/C(=C/c2ccccc2)SC1=S)NNC(=O)c1cccnc1 | · | · | 6.6
CCC(Oc1ccccc1)C(=O)Nc1nnc(C)s1 (centres undefined) | – | – | –
O=C(NC1CCCCC1)c1cccc(Cn2cc(Cl)cn2)c1 | – | · | –
CCn1c2ccccc2c2cc(NC(=O)CC(C)=O)ccc21 | · | – | 4.8
O=C1C(Cc2ccc(Br)cc2)SC(=Nc2ccccc2)N1c1ccccc1 (centres undefined) | · | – | –
CC1(C)Cc2c(c(-c3ccccc3)[nH]c(=O)c2C#N)CS1 | – | – | –
O=C(Nc1ccc(N2CCCCC2)c(C(=O)O)c1)c1ccco1 | – | – | –
O=C(Nc1ccc(N2CCCCC2)c(Cl)c1)c1ncn[nH]1 | · | – | 8.8
CCOc1ccc(CCNC(=O)Cn2cccc2C(=O)c2ccccc2C)cc1OCC | · | – | –
SMILES | MRP reversal | Phagocytosis inh | MRP1 act
COc1ccccc1NC(=O)c1cccs1 | · | – | –
COc1cc(-c2nnc(COC(=O)c3c4c(nc5ccccc35)CCCC4)o2)cc(OC)c1OC | · | · | –
CCN1C(=O)N/C(=C/c2cc(C)n(Cc3ccccc3)c2C)C1=O | · | – | –
O=C(NC(=S)N1CCN(c2ccc([N+](=O)[O-])cc2)CC1)c1ccccc1F | · | – | –
COc1ccccc1C1CC(c2ccc(Cl)cc2)Nc2ncnn21 (centres undefined) | – | – | 4.8
C=CCc1c(C)nc(-c2ccccc2)nc1N/N=C(\C)c1ccc(N)cc1 | · | – | 5.7
CCOC(=O)C(NCc1ccc2c(c1)OCO2)(NC(=O)c1ccccc1)C(F)(F)F (centres undefined) | – | · | –
CC(NC(=O)C12CC3CC(CC(C3)C1)C2)c1ccc2c(c1)OCCO2 (centres undefined) | – | – | 6.9
CCN(CC)CC(C)CNC(=O)CN1C(=O)CSc2ccc(S(=O)(=O)N3CCOCC3)cc21 (centres undefined) | · | – | –
O=C(CSCc1ccccc1)Nc1ccc(F)c(F)c1 | · | – | 4.7
CC(C)Nc1nnc(Sc2ccc(Cl)cc2[N+](=O)[O-])s1 | · | – | –
CC(C)Nc1cc(N2CCCC2)ccc1[N+](=O)[O-] | · | – | –
Cn1ncc(Br)c1C(=O)NC12CC3CC(CC(C3)C1)C2 | · | · | –
O=C(CSc1nnc(-c2ccccc2)n1-c1ccccc1)NCc1ccco1 | – | – | –
CC1Cc2ccccc2N1C(=O)c1nn(C)cc1Br (centres undefined) | · | – | –
O=C(COC(=O)Cc1c(Cl)cccc1Cl)Nc1ccc(OC(F)(F)F)cc1 | · | – | –
Cc1ccc(S(=O)(=O)N2CCCCC2)cc1NC(=O)COC(=O)Cc1cccc(C(F)(F)F)c1 | · | – | –
O=C(NCc1ccc(F)cc1)C(=O)NCC1OCCN1C(=O)c1cccs1 (centres undefined) | · | – | 5.3
CCOC(=O)Cn1cnc(-c2ccc([N+](=O)[O-])cc2)c1 | · | – | –
CCCCCCC1CC(CCc2nc(=S)[nH][nH]2)C(=O)O1 (centres undefined) | · | – | –
O=C1C(Cc2cccc([N+](=O)[O-])c2)SC(=Nc2ccccc2)N1c1ccccc1 (centres undefined) | · | – | 6.4
CCOc1ccc(-n2c(SCc3ccc([N+](=O)[O-])cc3)nnc2-c2ccc(OC)cc2)cc1 | · | – | –
COc1ccccc1OCC(=O)Nc1nonc1NC(=O)COc1ccccc1OC | · | – | –
